# In PubChem BioAssay AID896 (National Center for Advancing Translational Sciences (NCATS), 2007):
# This is one part of the list. Records with an inconclusive call do not appear.
# Experiment: Confirmation Concentration-Response Assay for Allosteric/Competitive Inhibitors of Caspase-1
# Conditions: purified caspase-1, fluorogenic substrate cleavage; compound fluorescence baseline read; at 57.5 µM
# Description: NIH Molecular Libraries Screening Centers Network [MLSCN]
# NIH Chemical Genomics Center [NCGC]
# PI Name: Dr. James Wells,
# Dr. Enrique Perez-Paya, Dr.Janice Williams, Dr. Dennis Wolan, a person
# The caspases (Cysteine Aspartyl Protease) comprise a related family of 14 dimeric proteases that are critical mediators of apoptosis (programmed cell death) and inflammation. The caspases represent an important class of drug targets for stroke, ischemia, cancer and inflammatory diseases. […] One goal of this project was to identify compounds that act as allosteric inhibitors via stabilizing the procaspase form of the enzyme. […]
# The biochemical assay was configured using purified caspase 1 at a high enzyme concentration to promote formation of the homodimers and thus facilitate the identification of allosteric inhibitors. […] After initiation of the assay with substrate the plates were rapidly read using an automated robotic system (Kalypsys, Inc.) to maintain consistent timing. […] Product formation was also measured after 1 hour. […]
# Caspase 1 was prepared in buffer (50 mM HEPES pH 7.5, 50 mM KCl, 200 mM NaCl, 10 mM DTT, 0.1% CHAPS) at a concentration of 66.6 nM and 3 uL was dispensed to all wells using black solid Kalypsys 1536-well plates. […] The plates were then exposed using 405 nm excitation/520 nm emission filters for 4 sec and read at 20 sec intervals for 3 min. […]
row,SMILES,baseline fluorescence [%]
1,Cc1nc2c(C(=O)NCc3ccc4c(c3)OCO4)c[nH]n2c(=O)c1Cc1ccccc1F,-1.24
